ELG1 repair inh: qHTS screen for small molecules that inhibit ELG1-dependent DNA repair in human embryonic kidney (HEK293T) cells expressing luciferase-tagged ELG1 | 330,000 compounds, 2.3% hits | HEK293T ELG1-luciferase reporter, luminescence, 16 h; DNA damage induced by 5-fluorouridine | Potency, µM (top dose mostly 46.1 µM), usual class: inhibitors; note: nearly all actives have a fitted effect of over 55% in size
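Overnight (16 hr) co-exposure of 2,000 cells/well to 5-fluorouridine and compound at 37 °C preceded detection. Luciferase was quantified via ONE-Glo luminescence; loss of signal denotes inhibition.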
VP16 counter: VP16 counterscreen qHTS for inhibitors of ROR gamma transcriptional activity | Drosophila S2 Gal4-VP16 UAS-luciferase, luminescence, 20 h | Potency, µM (highest dose often 53.6 µM), hits mostly inhibitors | 310,000 compounds, 3.5% hits;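 note: Gal4-VP16 expression switched on by copper sulfate through the metallothionein promoter; nearly all actives have a fitted effect of over 50% in size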
p53 reactivation: qHTS assay for re-activators of p53 using a Luc reporter | Potency, µM (titrated, usually from 92.2 µM), usual class: activators | 320,000 compounds, 0.063% hits | AID 504706, 2011 | H1299 p53-A138V BP100-luciferase reporter, luminescence, 24 h; note: nearly all actives have a fitted effect of over 45% in size
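H1299 (p53-null), stable ts p53-A138V + BP100-Luc; 1000 cells/well, Opti-MEM/10% FBS; cpd 4 pt, 1:5; 24 h, 37 deg C, 5% CO2; detection reagent 10 min RT; luminescence.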
RORg inh: qHTS for inhibitors of ROR gamma transcriptional activity; 310,000 compounds, 5.4% hits; Nuclear receptor ROR-gamma (Mus musculus), P51450; Drosophila S2 Gal4-RORgamma UAS-luciferase reporter, 20 h; Potency, µM (doses to about 53.6 µM), most hits filed as inhibitors; note: nearly all actives have a fitted effect of over 60% in size
Target sequence (P51450 whole entry, looked up, the tested form may be a part): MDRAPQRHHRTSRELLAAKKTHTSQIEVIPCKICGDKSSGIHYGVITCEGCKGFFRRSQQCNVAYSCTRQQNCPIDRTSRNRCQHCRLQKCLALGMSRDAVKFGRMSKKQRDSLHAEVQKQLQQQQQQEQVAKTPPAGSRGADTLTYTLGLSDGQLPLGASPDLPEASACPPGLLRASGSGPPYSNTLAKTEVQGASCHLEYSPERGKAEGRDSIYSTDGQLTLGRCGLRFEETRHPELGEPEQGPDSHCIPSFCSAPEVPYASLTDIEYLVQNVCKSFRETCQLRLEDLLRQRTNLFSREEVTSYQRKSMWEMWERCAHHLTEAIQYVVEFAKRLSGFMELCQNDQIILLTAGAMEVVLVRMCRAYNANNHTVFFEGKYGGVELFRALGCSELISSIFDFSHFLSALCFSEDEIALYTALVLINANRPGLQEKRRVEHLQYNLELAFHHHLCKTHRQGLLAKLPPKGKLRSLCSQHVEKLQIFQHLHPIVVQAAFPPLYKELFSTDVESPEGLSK
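ROR gamma transcriptional activity was tracked as Gal4-UAS luciferase output in stably transfected Drosophila Schneider cells, with compound added 1 hr before 700 uM copper sulfate induction and a 20 hr ambient-temperature incubation.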
Giardia kill: Small Molecules that selectively kill Giardia lamblia: qHTS. Giardia lamblia trophozoite viability. 340,000 compounds, 0.15% hits. activity change, % at 7.66 µM, hits read low; in the data active = activity change below about -80%; inconclusive = between about -30% and that limit;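 note: parasites exposed to compound for two days anaerobically before the ATP read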
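Luminescence from cellular ATP indicates surviving trophozoites (100 cells/well) following 48 hrs anaerobic compound treatment at 37 deg C; signal develops 15-30 min at room temperature.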
BRCA1 expr act: qHTS Assay to Identify Small Molecule Activators of BRCA1 Expression. MCF7-BRCA1-FFLuc reporter, luminescence, 48 h; response scale: scaled: vehicle 0%, 10 µM genistein 100%. 380,000 compounds, 1.1% hits. Potency, µM (series often up to 46.1 µM), most hits filed as activators; note: nearly all actives have a fitted effect of over 80% in size
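Using MCF7 cells harboring a BRCA1 firefly luciferase reporter, plated 2 h before compound pinning, the screen measured luminescence after 48 h incubation. Responses were normalized to DMSO and 10 microM genistein, then fitted for concentration-effect.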
Numbers stand for hits; . = inactive; ? = inconclusive; / = no result given; [ ] = another dose, or the depositor's remark. Only some compounds are listed: those with a hit (about 7.6% of all), similar ones and a draw of the others. Unless noted, calls come from the whole dose curve; as a rule, active = well fitted curve in the direction sought with a large enough effect; inconclusive = small, poorly fitted or top-dose-only effect, or another doubt; inactive = no such curve, though single readings can be large; an effect the other way counts as inactive or inconclusive.

SMILES	ELG1 repair inh	VP16 counter	p53 reactivation	RORg inh	Giardia kill	BRCA1 expr act
CCc1cccc(CC)c1NC(=O)CCCSc1nc2ccccc2s1	?	.	.	?	.	.
Cc1csc(N(C(=O)c2cccc(S(=O)(=O)N(C)C)c2)c2ccccc2)n1	14.6µM	.	.	.	.	.
Brc1ccc(-c2nnc(-c3cccnc3)o2)cc1	/	/	/	/	.	4.5µM
Cc1ccc(N(CC(=O)NCc2ccccc2)C(=O)CCC(=O)Nc2ccccn2)cc1	.	.	.	.	.	.
CN(C)C(=S)N=c1ssc(=S)n1Cc1ccccc1	/	/	/	/	.	.
O=C(O)c1cccc(Nc2nc(-c3cccnc3)nc3ccccc23)c1	.	.	.	.	.	?
COc1ccc(/C=C2\SC(=N)N(c3nccs3)C2=O)cc1OC	?	?	?	0.13µM	.	.
CCOc1ccc(NC(=O)CN(C)C(=O)C(C)Oc2ccc(Cl)cc2)cc1OCC (configuration not stated)	/	/	/	/	.	.
CC(C)OCCCNC(=O)C1CCC(=O)N1C1CCCC1 (configuration not stated)	.	.	.	.	.	.
COc1ccccc1NS(=O)(=O)c1cc2c(cc1C)NC(=O)CO2	.	.	.	.	.	.
N#Cc1c(-c2cccs2)cc(-c2ccccn2)nc1N	?	7.94µM	?	?	.	.
Cc1ccc(S(=O)(=O)CCC(=O)c2ccc(F)cc2)cc1	.	2.82µM	.	3.98µM	.	.
CCCN1CCN(CC(=O)Nc2cc(OCC)ccc2OCC)CC1	.	.	.	.	.	.
C[C@H](NC(=O)[C@H](Cc1ccccc1)n1c(=O)[nH]c2ccccc2c1=O)C(=O)N1CCC[C@H]1C(=O)O	.	.	.	.	.	.
COc1ccc(Sc2nc(-c3ccccn3)ncc2OC)cc1	15µM	8.9µM	.	2.2µM	.	.
O=C(CSCc1ccccc1)N1CCN(c2ccccc2)CC1	?	.	?	.	.	11µM
COc1cccc(NC(=O)CSc2nc3ccc(NC(=O)c4ccco4)cc3s2)c1	/	/	/	/	/	.
COc1ccc(C(=O)NNC(=O)c2ccccn2)cc1	?	5.6µM	.	7.1µM	.	?
COCCCNC(=S)NC1CCCCC1	.	?	.	11µM	.	.
c1cncc(-c2csc(NCc3ccco3)n2)c1	?	.	.	.	.	.
COc1cc(OC)cc(C(=O)N[C@H](C(=O)OCC(=O)c2c[nH]c3ccccc23)C(C)C)c1	20.6µM	/	.	/	.	.
CC(=O)Oc1cc2c(cc1Cl)C1(CC(c3ccccc3Cl)O2)CC(C)(C)NC(=S)N1 (configuration not stated)	?	?	.	10µM	.	.
CC1CCCC(C)N1NC(=S)Nc1ccc(OC(F)F)cc1 (configuration not stated)	.	6.31µM	.	3.16µM	.	.
CN(C)S(=O)(=O)n1cnc([C@H]2c3c(ncn3Cc3ccccc3)C[C@H]3COC(=O)[C@@H]32)c1	.	/	.	/	.	.
O=[N+]([O-])c1ccc(N2CCN(C(=S)Nc3ccc(F)cc3F)CC2)cc1	?	?	.	13µM	.	.
SMILES	ELG1 repair inh	VP16 counter	p53 reactivation	RORg inh	Giardia kill	BRCA1 expr act
CCOC(=O)c1c(C)[nH]c(N=Nc2cccc(OC)c2)c1C	?	.	?	4µM	.	?
O=C(CCCNC(=O)c1ccc(Cl)cc1)NCc1ccc(F)cc1	.	.	.	.	.	.
CCOC(=O)COc1ccccc1/C=C\[N+](=O)[O-]	?	3.5µM	.	16µM	.	.
Cc1ccccc1C(C(=O)NC1CCCCC1)N(C(=O)c1ccccn1)c1cccnc1 (configuration not stated)	.	.	.	.	.	.
O=C(N/N=C/c1ccc[nH]1)c1ccccc1OCc1ccccc1Cl	?	?	.	10µM	.	.
COc1ccc(COc2ccccc2C(=O)NCc2ccccc2)cc1F	25.9µM	.	.	.[10 µM]	.	.
O=C(CNC(=S)N(CCCN1CCOCC1)Cc1cccs1)N1CCCCCC1	.	.	.	.	.	.
COc1ccccc1C(=O)CC(=O)C(=O)Nc1cccc([N+](=O)[O-])c1C	18.3µM	12.6µM	.	7.08µM	.	.
COc1cc(/C=N/n2nnnc2Nc2ccccc2)cc(OC)c1OC	23µM	.	.	.	.	.
CCCCOc1ccc(C(=O)N/C(=C/c2cccc([N+](=O)[O-])c2)C(=O)O)cc1	.	.	.	.	.	.
CCOC(=O)c1c(NC(=O)CSc2nc3ccccc3s2)sc(C)c1C	.	.	.	.	.	.
O=C(NC1CCCN(Cc2ccc(Cl)cc2)C1)c1ccccc1C(F)(F)F (configuration not stated)	.	.	.	.	.	.
Cc1ccc(CSCc2nnc(SCC(=O)N3CCN(c4ccccc4)CC3)n2C)cc1	23µM	?	.	?	.	.
CC(=O)c1cn(CC(=O)Nc2c(C)cccc2C)c2ccccc12	.	7.1µM	.	.	.	.
CC(=O)Nc1ccc(S(=O)(=O)Nc2cccc(-c3csc(C)n3)c2)cc1	?	.	.	?	.	.
COC(=O)c1ccc(C=O)cc1	/	.	/	.	/	/
CCn1c(=O)c(C(=O)CN2CCN(S(=O)(=O)c3cc(C)ccc3C)CC2)c(N)n(Cc2ccccc2)c1=O	6.5µM	.	.	?	.	.
CC1(c2nnnn2Cc2ccccc2)CCC(=O)N1C1CC1 (configuration not stated)	/	/	/	/	/	.
Cn1c([N+](=O)[O-])cnc1COC(N)=O	.	.	.	.	-90.1	.
Cc1ccc(-n2c(C)nc3oc4ccccc4c(=O)c3c2=O)cc1	.	.	?	.	.	.
COCC(C)NCc1ccccc1C (configuration not stated)	.	.	.	.	.	.
CCOC(=O)C1CCCN(Cc2ccc(OCc3ccccc3)c(OC)c2)C1 (configuration not stated)	.	.	.	.	.	.
Cc1ccnc(NC(=S)NC(=O)/C=C/c2ccco2)c1	?	1.78µM	?	7.08µM	.	.
COc1ccc(-n2ccc(-c3nn(-c4cccc(C(F)(F)F)c4)ccc3=O)n2)cc1	8.2µM	.	.	.	.	.
CCn1c(C)cc(/C=C2/SC(=O)N(C(C)C(=O)OC)C2=O)c1C (configuration not stated)	?	.	.	?	.	4.5µM
C[C@H]1CN([C@@H](C)CO)S(=O)(=O)c2ccc(C#Cc3ccccn3)cc2O[C@H]1CN(C)Cc1ccc(F)cc1	/	/	/	/	/	.
CC(C)(C)OC(=O)CN1c2cccc3cccc(c23)S1(=O)=O	.	.	.	.	.	.
Clc1ccccc1-c1nc2nc3ccccc3nc2n1-c1ccc2c(c1)OCO2	15µM	.	.	.	.	.
CC(=O)c1ccc(NC(=O)CN2C(=O)CCC2=O)cc1	.	.	.	.	.	.
CCCN(C(=O)c1cc2c(=O)oc3ccccc3c2s1)c1ccccc1C	/	/	/	/	/	.
